High-throughput results as filed in PubChem.
Shown are actives, neighbours in structure and some others; about 31% of the full set was active somewhere.
CYP2C19 inh = blockers of cytochrome P450 2C19 activity – biochemical, luminescence, ADME assay, primary screen | P33261 | CYP2C19 Supersomes, luciferin-H EGE luminescence, 30 min | inhibition, % at 5 µM | actives 21% (n = 96,000) | AID 778, 2007;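 active = CYP2C19 inhibition above a set limit at 5 µM in the primary screen, cut at about 50% in these data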;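 also: plate controls were negative control wells for no effect and 2.5 mM tranylcypromine positive control for full effect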
Target sequence (P33261 whole entry, looked up): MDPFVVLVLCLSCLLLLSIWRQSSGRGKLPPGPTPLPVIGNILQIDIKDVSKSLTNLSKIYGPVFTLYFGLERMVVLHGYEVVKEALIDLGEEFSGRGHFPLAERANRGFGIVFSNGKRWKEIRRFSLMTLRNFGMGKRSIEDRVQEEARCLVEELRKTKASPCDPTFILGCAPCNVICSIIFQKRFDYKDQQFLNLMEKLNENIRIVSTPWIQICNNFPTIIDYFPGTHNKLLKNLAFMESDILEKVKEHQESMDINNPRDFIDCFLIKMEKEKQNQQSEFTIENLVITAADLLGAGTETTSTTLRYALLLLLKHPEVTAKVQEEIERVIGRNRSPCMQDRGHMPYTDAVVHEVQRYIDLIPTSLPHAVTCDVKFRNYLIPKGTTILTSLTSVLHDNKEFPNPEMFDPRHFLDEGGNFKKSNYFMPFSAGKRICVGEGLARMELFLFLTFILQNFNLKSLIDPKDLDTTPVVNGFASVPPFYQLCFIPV
CYP2C19 activ = human CYP2C19 activators, primary screen, biochemical, luminescence. activation factor at 5 µM. 96,000 tested, under 10 active. recombinant CYP2C19, luciferin-H EGE luminescence; hits give high values; 0 = fully inhibited enzyme, 1 = untreated enzyme;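 active = activation factor of at least 2 at 5 µM in the primary screen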;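 also: 0 = wells with 2.5 mM tranylcypromine and 1 = vehicle-only wells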
CYP2C9 inh = blockers of cytochrome P450 2C9 activity – biochemical, luminescence, ADME assay, primary screen; P11712; CYP2C9 Supersomes, luciferin-H conversion; inhibition, % at 5 µM; actives 20% (n = 96,000); AID 777, 2007;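 active = blocking of liver enzyme CYP2C9 beyond about 50% at 5 µM, limit read from the data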
CYP2C9 activ = human CYP2C9 activators, primary screen, biochemical, luminescence. recombinant CYP2C9, luciferin-H conversion; hits give high values; factor 1 = untreated enzyme, 0 = blocked. activation factor at 5 µM. actives 1.4% (n = 96,000). AID 1024, 2008;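 active = activation factor of 2 or more for CYP2C9 at a 5 µM dose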;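 also: 0 = sulfaphenazole-blocked wells and 1 = vehicle-only wells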
The depositor's hits bear a star.

COc1cccc(C(=O)CSc2nnc(-c3cc(OC)cc(OC)c3)o2)c1 was read as CYP2C19 inh 0, CYP2C19 activ 1, CYP2C9 inh -1 and CYP2C9 activ 1.
`Cc1ccc(S(=O)(=O)Cc2ccc(C(=O)N3CCN(Cc4ccccc4)CC3)o2)cc1` gave CYP2C19 inh 41, CYP2C19 activ 0.6, CYP2C9 inh 92* and CYP2C9 activ 0.1.
Screening Cn1c(SCC(=O)Nc2ccccc2-c2ccccc2)nnc1-c1ccco1 returned CYP2C19 inh 60*, CYP2C19 activ 0.4, CYP2C9 inh 45 and CYP2C9 activ 0.5.
For O=C(Cn1cc2c(n1)CCCC2)NCc1cccc(Cl)c1 the results were CYP2C19 inh 48, CYP2C19 activ 0.5, CYP2C9 inh -93 and CYP2C9 activ 1.9.
CCc1c(C#N)c(SCCC(=O)Nc2cccc(OC)c2)nc2c1C(=O)CC(C)(C)C2 was read as CYP2C19 inh 98*, CYP2C19 activ 0, CYP2C9 inh 98* and CYP2C9 activ 0.
`Cc1ccccc1-c1nc2ccccc2c(=O)n1C1CCS(=O)(=O)C1` (configuration not stated) gave CYP2C19 inh 88*, CYP2C19 activ 0.1, CYP2C9 inh 3 and CYP2C9 activ 1.
`N/C(COc1ccc(Cl)cc1Cl)=N\NS(=O)(=O)c1ccccc1` gave CYP2C19 inh 29, CYP2C19 activ 0.7, CYP2C9 inh 32 and CYP2C9 activ 0.7.
`CNc1c([N+](=O)[O-])cnn1-c1ccc(C)cc1` gave CYP2C19 inh 16, CYP2C19 activ 0.8, CYP2C9 inh 20 and CYP2C9 activ 0.8.
c1ccn2c(SCc3ccc4c(c3)OCO4)nnc2c1 was read as CYP2C19 inh 65*, CYP2C19 activ 0.3, CYP2C9 inh 8 and CYP2C9 activ 0.9.
`COc1ccc(C)cc1C(=O)CCC(=O)Nc1ccccc1N1CCOCC1` gave CYP2C19 inh 81*, CYP2C19 activ 0.2, CYP2C9 inh 82* and CYP2C9 activ 0.2.
Cc1nc(NCc2ccco2)c2c(C)c(C)sc2n1 was read as CYP2C19 inh 77*, CYP2C19 activ 0.2, CYP2C9 inh 82* and CYP2C9 activ 0.2.
CNC(=O)CN(C)S(=O)(=O)c1ccc(F)cc1 was read as CYP2C19 inh 7, CYP2C19 activ 0.9, CYP2C9 inh 21 and CYP2C9 activ 0.8.
For c1ccc(-c2nnc(SCc3nc4ccccc4[nH]3)n2Cc2ccco2)cc1 the results were CYP2C19 inh 29, CYP2C19 activ 0.7, CYP2C9 inh 59* and CYP2C9 activ 0.4.
CC(C)CC(/C(O)=C(\C#N)c1nc2ccccc2[nH]1)N1C(=O)c2ccccc2C1=O (configuration not stated) was read as CYP2C19 inh 96*, CYP2C19 activ 0, CYP2C9 inh 95* and CYP2C9 activ 0.1.
CCn1c(SCC(=O)N2CCOCC2)nc(O)cc1=O was read as CYP2C19 inh -27, CYP2C19 activ 1.3, CYP2C9 inh -8 and CYP2C9 activ 1.1.
For COc1ccc(CCNc2ncnc3c2oc2ccccc23)cc1OC the results were CYP2C19 inh 57*, CYP2C19 activ 0.4, CYP2C9 inh 39 and CYP2C9 activ 0.6.
For CC(C)C(NC(=O)c1ccccc1NC(=O)c1ccco1)C(=O)O (configuration not stated) the results were CYP2C19 inh 8, CYP2C19 activ 0.9, CYP2C9 inh -2 and CYP2C9 activ 1.
CCn1c(COc2ccc3c(c2)OCO3)nnc1SCC(=O)c1ccc(Cl)cc1 was read as CYP2C19 inh -10, CYP2C19 activ 1.1, CYP2C9 inh 51* and CYP2C9 activ 0.5.
COC(=O)c1c(NC(C)=O)sc2c1CCCC2 was read as CYP2C19 inh -5, CYP2C19 activ 1.1, CYP2C9 inh 4 and CYP2C9 activ 1.
`O=C(NCCc1cccs1)C12CN(Cc3ccccc3)CC1C(c1cccc([N+](=O)[O-])c1)=NO2` (configuration not stated) gave CYP2C19 inh 50, CYP2C19 activ 0.5, CYP2C9 inh 73* and CYP2C9 activ 0.3.
`COCCN(C(=O)C1CC1)c1nnc(-c2cccc(C)c2)s1` gave CYP2C19 inh 72*, CYP2C19 activ 0.3, CYP2C9 inh 80* and CYP2C9 activ 0.2.
`Nc1nc(SCC(=O)NCCC(c2ccccc2)c2ccccc2)n[nH]1` gave CYP2C19 inh 96*, CYP2C19 activ 0, CYP2C9 inh 71* and CYP2C9 activ 0.3.
Screening CCn1c(Cc2ccccc2)nnc1SCC(=O)Nc1ccc(N)cc1 returned CYP2C19 inh 20, CYP2C19 activ 0.8, CYP2C9 inh 6 and CYP2C9 activ 0.9.
For CCN(CC)Cc1c(C(=O)OC(C)C)nnn1-c1nonc1N the results were CYP2C19 inh 47, CYP2C19 activ 0.5, CYP2C9 inh 26 and CYP2C9 activ 0.7.
For O=C1CCC(=O)N1CCc1c[nH]c2ccccc12 the results were CYP2C19 inh -2, CYP2C19 activ 1, CYP2C9 inh -2 and CYP2C9 activ 1.
Screening O=C(OCCN=C1NS(=O)(=O)c2ccccc21)C1CC(=O)N(c2ccc3ccccc3c2)C1 (configuration not stated) returned CYP2C19 inh 31, CYP2C19 activ 0.7, CYP2C9 inh -34 and CYP2C9 activ 1.3.
Screening CCOC(=O)C1CCCN(C(=O)c2sc3nc(-c4ccc(OC)cc4)cn3c2C)C1 (configuration not stated) returned CYP2C19 inh 43, CYP2C19 activ 0.6, CYP2C9 inh 39 and CYP2C9 activ 0.6.
CCOc1cc2c(C)cc(=O)oc2cc1Cl was read as CYP2C19 inh 2, CYP2C19 activ 1, CYP2C9 inh -2 and CYP2C9 activ 1.
O=C(CSc1nc2ccccc2o1)NC(=O)NCc1ccco1 was read as CYP2C19 inh 51*, CYP2C19 activ 0.5, CYP2C9 inh 25 and CYP2C9 activ 0.8.
Screening COc1ccc(OCC(=O)NNc2c3ccccc3nc3ccccc23)cc1 returned CYP2C19 inh 0, CYP2C19 activ 1, CYP2C9 inh -134 and CYP2C9 activ 2.3*.
For CC(=O)NCCOc1nc(N(C)C)nc(N(C)C)n1 the results were CYP2C19 inh 4, CYP2C19 activ 1, CYP2C9 inh 2 and CYP2C9 activ 1.
`COc1ccc(N(CC(=O)NC2CCCC2)C(=O)c2ccc(N3CCCCC3)nc2)cc1` gave CYP2C19 inh 11, CYP2C19 activ 0.9, CYP2C9 inh 78* and CYP2C9 activ 0.2.
